Unmarked numbers belong to inactive results.

This experiment relates to MCF10A. The experiment is described as follows: perturbation Mahalanobis distance of morphological profile vs DMSO controls (Mahalanobis distance (SD units)); higher = stronger morphological change, active = 7 or more. The settings on record: screen batch: Batch1_Mahalanobis_Distance; 72 h. The protocol:
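MCF10A cells were seeded onto drugs dispensed acoustically into 384-well plates, using one dose per drug chosen from its human peak plasma concentration, and incubated for 72 h at 37 °C. Cells were stained for DNA, tubulin and mitochondria and imaged; 78 CellProfiler features were extracted, plate-normalised and compared with DMSO wells.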
Take `Cc1cn[nH]c1` [Fomepizole] (299.6 µM): the “perturbation Mahalanobis distance” value was 2.14.

On to `COc1cc(Cc2cnc(N)nc2N)cc(OC)c1OC` [Trimethoprim] (43.1 µM), for which the “perturbation Mahalanobis distance” value was 4.35. With `CC(C)(Sc1cc(C(C)(C)C)c(O)c(C(C)(C)C)c1)Sc1cc(C(C)(C)C)c(O)c(C(C)(C)C)c1` [Probucol] (12.58 µM) the figure was 2.88; with `CC(C)(Oc1ccc(Cl)cc1)C(=O)O` [Clofibric Acid] (368 µM), 3.07; with `CC1(C)N=C(N)N=C(N)N1c1ccc(Cl)cc1` [Cycloguanil] (3.4 µM), 2.56. Then `COC(=O)C1=C(C)NC(C)=C(C(=O)OCC(C)C)C1c1ccccc1[N+](=O)[O-]` (stereo not given) [Nisoldipine] (13 µM), with 2.36; and `O=C1CN(/N=C/c2ccc(-c3ccc([N+](=O)[O-])cc3)o2)C(=O)N1` [Dantrolene] (23.9 µM), with 2.62. On to `CNC[C@H](O)c1ccc(O)c(O)c1` [Epinephrine] (27.3 µM), for which the “perturbation Mahalanobis distance” value is 2.67. As to `CC[C@H]1OC(=O)[C@H](C)[C@@H](O[C@H]2C[C@@](C)(OC)[C@@H](O)[C@H](C)O2)[C@H](C)[C@@H](O[C@@H]2O[C@H](C)C[C@H](N(C)C)[C@H]2O)[C@](C)(O)C[C@@H](C)CN(C)[C@H](C)[C@@H](O)[C@]1(C)O` [Azithromycin] (6.7 µM), the “perturbation Mahalanobis distance” value is 3.29.

`O=C1CCc2ccc(OCCCCN3CCN(c4cccc(Cl)c4Cl)CC3)cc2N1` [Aripiprazole] (3.3 µM): the “perturbation Mahalanobis distance” value is 2.24.

Values taken from the supplement of paper PMC6853941.
